Screening results deposited in PubChem BioAssay by The Scripps Research Institute Molecular Screening Center.
GPR151 activ: activators of human GPR151. AID 1508602. activation, % at 11.2 µM. 650,000 tested, 1% active. PathHunter beta-arrestin GPR151 cells, luminescence; in the data active = activation above about 4.9%;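 note: 0% = median of compound wells and 100% = cells with positive control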
Target sequence (Q8TDV0 whole entry, looked up): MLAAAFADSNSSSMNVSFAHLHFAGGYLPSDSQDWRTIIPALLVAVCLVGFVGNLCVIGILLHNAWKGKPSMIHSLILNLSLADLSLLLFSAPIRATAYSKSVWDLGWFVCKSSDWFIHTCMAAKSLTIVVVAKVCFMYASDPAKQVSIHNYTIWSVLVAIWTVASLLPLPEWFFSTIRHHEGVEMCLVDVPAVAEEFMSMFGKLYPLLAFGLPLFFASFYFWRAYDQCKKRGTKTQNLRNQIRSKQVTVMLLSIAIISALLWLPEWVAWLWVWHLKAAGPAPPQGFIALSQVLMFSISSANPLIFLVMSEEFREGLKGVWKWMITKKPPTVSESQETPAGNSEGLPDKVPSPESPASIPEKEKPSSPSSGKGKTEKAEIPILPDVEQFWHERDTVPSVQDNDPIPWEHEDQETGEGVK
TEAD-YAP block: TEAD-YAP interaction inhibition; HEK-TIYL cells, TEAD-Gal4/YAP UAS-luciferase luminescence; inhibition, % at 9.12 µM; 640,000 tested, 1.4% active; in the data active = inhibition above about 32%;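 note: 0% = median of test compound wells and 100% = reference inhibitor wells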
MITF primary: blocks human microphthalmia-associated transcription factor; AlphaScreen MITF homodimerization, bead proximity signal; inhibition, % at 2.6 µM; 650,000 tested, 0.91% active; AID 1259374; in the data active = inhibition above about 50%;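 note: 0% = vehicle wells with protein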
FBW7 activator: activators of human E3 ligase FBW7. Q969H0. AlphaScreen FBW7–phospho-cyclin E peptide binding, activator screen. normalized activity (activation), % at 26.1 µM. 650,000 tested, 0.13% active. AID 1259310; in the data active = normalized activity above about 1.9%;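 note: purified mutant Fbw7 with reduced substrate affinity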
MITF inh conf: human MITF inhibition, confirmation; 4,700 tested, 16% active; AlphaScreen MITF homodimerization, biotin/His-MITF beads; shares compounds with MITF primary; inhibition, % at 2.6 µM; AID 1259372;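 active = inhibition above a cutoff derived from the DMSO control wells, cut at about 28% in these data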;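 note: 0% = MITF dimer wells with DMSO only; inhibitors lower the bead chemiluminescence by keeping MITF from dimerizing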
AlphaScreen DR: optically interferes with AlphaScreen signal in dose response; shares compounds with MITF primary; AlphaScreen optical interference counterscreen, cell-free; IC50, µM; 480 tested, 6% active; call rule not given here
AlphaScreen intf2: optically interferes with AlphaScreen signal. shares compounds with MITF primary. LysRS AlphaScreen counterscreen, signal interference, triplicate. inhibition, % at 2.6 µM. 4,700 tested, 7.6% active;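 active = inhibition above a cutoff derived from the DMSO control wells, cut at about 30% in these data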
* marks the source's active call; other numbers are inactive results; nt = no result shown. Sampled rows, rich in hits. Any-hit rate of the full collection: about 3.5%.

SMILES | GPR151 activ | TEAD-YAP block | MITF primary | FBW7 activator | MITF inh conf | AlphaScreen intf2 | others
COc1ccccc1NC(=O)Nc1ccnn1Cc1cccs1 | -1 | 1 | 9 | 0 | nt | nt
CC1CC(C)CN(C(=O)c2cc3cc([N+](=O)[O-])ccc3s2)C1 (stereo unspecified) | 1 | -5 | 13 | 0 | nt | nt
COc1ccc(C(=O)N2CCN(Cc3ccccc3Br)CC2)cc1 | 0 | 3 | 59* | 0 | 1 | 8
CN(C)CCCN(CCCN(C)C)CC(c1ccccc1)c1ccccc1 | 0 | 9 | 55* | 1 | -4 | 0
O=C1N[C@H](Cc2ccccc2)C(=O)N2CCN(C(=O)NC3CCCCC3)C[C@H]12 | -1 | 3 | 74* | -1 | 71* | -9 | AlphaScreen DR=>6.5
O=C(O)CNC(=O)CC1S/C(=N/N=C2\CSC(=O)N2)NC1=O (stereo unspecified) | 3 | 3 | 88* | 0 | 80* | 100*
O=C1Nc2c(I)cccc2C1=O | -1 | 6 | 11 | 0 | nt | nt
COc1ccc2c(c1)CC(C(=O)Nc1ccc(-c3cn[nH]c3)cc1OCC#N)CO2 (stereo unspecified) | 0 | 2 | 52* | 0 | 43* | 19 | AlphaScreen DR=>6.5
Clc1ccc(-n2ncc3c(N4CCN(c5cccc(Cl)c5)CC4)ncnc32)cc1 | 1 | 1 | -2 | 0 | nt | nt
O=C(CSc1nnc(-c2ccco2)n1-c1ccccc1)Nc1nccs1 | -1 | 1 | -20 | 0 | nt | nt
CCOC(=O)/C(C(N)=NCc1ccccc1)=C(/O)c1ccccc1 | 0 | 2 | -3 | 0 | nt | nt
c1cncc(CN2CCN(Cc3ccncc3)CC2)c1 | 1 | 5 | 77* | 0 | 7 | 0
Nc1nc(N2CCOCC2)nc2c1ncn2Cc1ccc(C(F)(F)F)cc1 | 0 | -3 | 0 | 0 | nt | nt
c1ccc(COc2ccc(OCCCCn3ccnc3)cc2)cc1 | -1 | -4 | 60* | 0 | 36* | 25 | AlphaScreen DR=>6.5
CC(C)(C)C(=O)NC1CCN(C(=S)Nc2ccc(F)cc2)CC1 | -1 | -12 | -4 | 0 | nt | nt
CCOC(=O)CNC(=O)CSc1nnc(NC(=O)c2ccc(C)cc2)s1 | 2 | 5 | -5 | 0 | nt | nt
Cc1cc(NC(=O)c2ccc(N3CCCCS3(=O)=O)cc2)ccc1Br | 0 | 10 | 20 | 0 | nt | nt
Cc1cc(/C=C2/C=CC(=O)O2)oc1C | -2 | 7 | 75* | 0 | 72* | 10 | AlphaScreen DR=>7.3
Cc1ccc(C(=O)O)cc1NC(=O)c1cccc(C(=O)Nc2cc(C(=O)O)ccc2C)c1 | -1 | 1 | 14 | 1 | nt | nt
COc1ccc2c(=O)c(-c3cc4c(cc3OC)OCO4)coc2c1 | 1 | -14 | 12 | 0 | nt | nt
Clc1c(Br)ccc2cnc(Nc3ccc(-n4cnc(N5CCOCC5)n4)cc3)nc12 | 0 | -10 | 2 | 1 | nt | nt
OC1CCC(Nc2nccn3c(-c4ccc(F)cc4)cnc23)CC1 (stereo unspecified) | -1 | -6 | 3 | 0 | nt | nt
COc1cccc(C(=O)N2CCN(Cc3cc(Br)ccc3OC)CC2)c1 | 0 | -13 | 58* | 0 | 12 | 14
O=[N+]([O-])c1ccc(N2CCN(Cc3cc(Br)cs3)CC2)cc1 | 1 | 6 | 56* | 0 | 4 | 6
CCOC(=O)CN1CCOCCOCCOCCOCCOCC1 | 0 | 2 | 8 | 0 | nt | nt
SMILES | GPR151 activ | TEAD-YAP block | MITF primary | FBW7 activator | MITF inh conf | AlphaScreen intf2 | others
CC(C)[C@@H](CO)Nc1ccc2ncc(-c3cccc4ccccc34)n2n1 | 1 | 0 | 17 | 0 | nt | nt
Cc1ccc(-c2csc3nc(CN(C)C4CCN(C)CC4)[nH]c(=O)c23)cc1 | 0 | -2 | 59* | 0 | 0 | 0
CCC1CCCCN1Cc1cc(-c2ncccn2)ccc1O (stereo unspecified) | 1 | -1 | -2 | 0 | nt | nt
CCN1CCN(CCOc2ccc(C#N)cc2)CC1 | 0 | 9 | 54* | 0 | 6 | 8
COc1cc(N2CCOCC2)ccc1Nc1cc(NC(C)(C)c2ccccc2)c(C(F)(F)F)cn1 | -2 | -1 | 58* | 0 | 44* | 17 | AlphaScreen DR=>6.5
Cc1cccn2c(=O)c3c(nc12)CCN(C(=O)Nc1cccc(C(F)(F)F)c1)C3 | -1 | 7 | 51* | 0 | 7 | 17
Cc1[nH]c(=O)[nH]c1C(=O)CCCCC(=O)OCC(=O)Nc1ccccc1C#N | 0 | 15 | 113* | -1 | 99* | 76*
O=C1Nc2c(C(=O)O)cccc2C1=O | -3 | 2 | 71* | 0 | 68* | 10 | AlphaScreen DR=>7.9
Cc1cc(C(=O)N2CCOCC2)nn1CC(=O)N(Cc1ccccc1)c1ccccn1 | 0 | -2 | 11 | 1 | nt | nt
O=C(Nc1ccc(C(F)(F)F)cc1)C1CCCO1 (stereo unspecified) | -1 | 2 | 8 | 0 | nt | nt
COc1c(C)cccc1C(=O)Nc1ccccc1Br | 1 | 0 | -3 | 0 | nt | nt
Clc1cc(Br)ccc1OCc1nc(-c2ccccn2)no1 | -6 | 18 | 9 | 0 | nt | nt
c1ccc(-c2nc(NCc3ccco3)cc(-c3cccnc3)n2)nc1 | 1 | 11 | -17 | 0 | nt | nt
Cc1cc(C)cc(NC(=O)CN2CCc3ccccc3C2)c1 | 0 | 3 | 69* | 0 | 0 | 5
CC(=O)Nc1ccc(-c2ccncc2-c2ccc(S(N)(=O)=O)cc2)cc1 | 0 | -1 | 55* | 0 | 47* | 38*
O=C(NCCOc1ccccc1)c1ccnc(Nc2ccccn2)c1 | 1 | -7 | -10 | 0 | nt | nt
CN(Cc1ccccc1)C1CCN(Cc2ccccc2[N+](=O)[O-])CC1 | 0 | 4 | 59* | 0 | -3 | 4
CC1CCCCN1CC(=O)Nc1ccccc1N1CCCCC1 (stereo unspecified) | 1 | -5 | 53* | 0 | 6 | 12
Cc1cc(C)c(OCCN2CCOCC2)c(Cl)c1 | -1 | 6 | 54* | 1 | 17 | 12
COc1cccc(NCc2ccc(O)c3ncccc23)c1 | 0 | 92* | 56* | -2 | 93* | 92*
COc1cc(CN2CCN(C3CCCC(C)C3)CC2)cc(OC)c1O (stereo unspecified) | 0 | 6 | 74* | 0 | 9 | 26
CN1CC(=O)N2CCN(C(=O)NC3CCCCC3)C[C@@H]2C1=O | 0 | 1 | 74* | 0 | 74* | -4 | AlphaScreen DR=>6.5
CCCCOCC(O)Cn1c(Cc2ccccc2)nc2ccccc21 (stereo unspecified) | 1 | -6 | 58* | 0 | 6 | 16
Clc1cccc(Cl)c1OCCCCn1ccnc1 | 1 | 0 | 52* | 0 | 5 | 5
Oc1c(CN2CCOCC2)ccc2ccccc12 | 0 | 5 | 13 | 0 | nt | nt
Cc1ccc(NCc2ccccn2)c(Br)c1 | -1 | -58 | 59* | 1 | 10 | 16
CSc1ccc(C(=O)NCc2nc(-c3ccncc3)n[nH]2)s1 | 0 | 5 | 5 | 0 | nt | nt
Oc1ccc(CNc2ccccc2)c2cccnc12 | 0 | 4 | 73* | -1 | 44* | 80*
COc1ccc(CNC(=O)N2CCC(Cn3cnc4ccccc43)CC2)cc1 | 0 | 5 | 58* | 0 | 8 | 17
COc1ccc(CN2CCN(C3CCC(C)CC3)CC2)c(OC)c1 (stereo unspecified) | 0 | 7 | 69* | 0 | 4 | 15
